# Reference: PubChem BioAssay (NCATS)
# Results filed as inconclusive are left out. The source made the active and inactive calls. Calls come from the whole dose curve; as a rule, active = well fitted curve in the direction sought with a large enough effect; inconclusive = small, poorly fitted or top-dose-only effect, or another doubt; inactive = no such curve, though single readings can be large or run the other way.
# Test: qHTS for Inhibitors of the vitamin D receptor (VDR): Hit Validation using a Texas Red Assay (AID 602201)
# Conditions: VDR coregulator binding, Texas Red fluorescence polarization, agonist-bound VDR ligand-binding domain; series mostly up to 57.1 µM
# Method in brief: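 Fluorescence polarization (Ex 595/Em 615 nm) of Texas Red (7 nM) with 1.5 uM VDR-LBD and LG19078 (final concentrations). Compounds were incubated for 2 hours at room temperature.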
# Potency is the fitted concentration of half-maximal effect.
row,SMILES,Potency
1,Cc1cccc2c1N(Cc1ccccc1OCCC(C)C)C(=O)C2=O,12.6 µM (active)
2,NS(=O)(=O)c1ccc(NC(=O)c2nc(S(=O)(=O)Cc3ccccc3F)ncc2Cl)cc1,3.16 µM (active)
3,COc1cc(/C=C2\C(=O)ON=C2c2ccccc2)cc(Br)c1O,inactive
4,O=C(Nc1nnc(COc2ccc(Cl)cc2)s1)c1ccco1,inactive
5,[O-]/[N+](=C/c1ccc(F)cc1)c1ccc(Cl)cc1,inactive
6,NC(=O)c1c(N)sc2c1CCCCC2,14.1 µM (active)
7,Oc1ccc(C(=S)N2CCN(c3cccc(Cl)c3)CC2)cc1,inactive
8,CC(C)CN1C(=O)/C(=C(/C#N)C(=O)NC2CCCCC2)c2ccccc21,3.55 µM (active)
9,Cc1nnc(NC(=O)c2nc(S(=O)(=O)Cc3ccccc3)ncc2Cl)s1,22.4 µM (active)
10,CC(C)(C)C(=O)Nc1ccc2c(c1)C(=O)C(=O)c1ccccc1-2,3.16 µM (active)
11,CC(C)c1ccc(/C=C/c2[nH]c(=O)[nH]c(=O)c2[N+](=O)[O-])cc1,inactive
12,NC(=O)COc1ccc(C(=O)/C=C2/C(=O)Nc3ccccc32)cc1,inactive
13,Cc1ccc(S(=O)(=O)CCC(=O)c2cccc([N+](=O)[O-])c2)cc1,3.55 µM (active)
14,c1ccc(CCc2nn3c(Cn4cnc5ccccc54)nnc3s2)cc1,28.2 µM (active)
15,CCc1ccc(-n2nc3cc(C)c(N)cc3n2)cc1,15.8 µM (active)
16,O=C(/C=C/c1ccc(Cl)cc1)c1ccc([N+](=O)[O-])o1,2.82 µM (active)
17,O=C(/C=C/c1ccccc1F)c1cccc([N+](=O)[O-])c1,3.16 µM (active)
